Reference: PubChem BioAssay (NCI)
The panel holds about 83,000 compounds, 20% with a hit somewhere; the sample as a whole holds those more often.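 Step 1: grow cells in 96-well plates. Step 2: add test compound at a single concentration. Step 3: incubate 48 h. Step 4: record percent growth.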 A number with no mark means an inactive call. The source made the active and inactive calls. Rule for the calls: active = growth percent below 10; inactive = the rest.

Tests used:
Experiment in all cases: NCI-60 one-dose screen, 48 h (100 = growth as untreated, 0 = no growth, -100 = all killed)
Conditions in all cases: 10 µM unless noted
[1] = test system: SK-MEL-2 melanoma
[2] = test system: EKVX NSCLC
[3] = test system: SN12C renal
[4] = test system: UO-31 renal
[5] = test system: TK-10 renal
[6] = test system: ACHN renal
[7] = test system: CAKI-1 renal
[8] = test system: A498 renal
[9] = test system: CCRF-CEM leukemia
[10] = test system: MOLT-4 leukemia
[11] = test system: SR leukemia
[12] = test system: RPMI-8226 leukemia
[13] = test system: OVCAR-8 ovarian
[14] = test system: OVCAR-5 ovarian
[15] = test system: OVCAR-4 ovarian
[16] = test system: SK-OV-3 ovarian
[17] = test system: IGROV1 ovarian
[18] = test system: OVCAR-3 ovarian
[19] = test system: HS 578T breast
[20] = test system: NCI/ADR-RES ovarian

`CCN(CC)CCOc1ccc(NC(=O)C(C(C)C)N2C(=O)/C(=C/c3ccc(Br)cc3)SC2=S)cc1` (centres undefined) gave a growth [1] of 101%, a growth [2] of 90% and a growth [3] of 73.3%. It also gave a growth [4] of 74.5%, a growth [5] of 95.6% and a growth [6] of 62.1%. For the same molecule, the growth [7] was 81%, the growth [8] was 99.5% and the growth [9] was -16.7% (active). The growth [10] was 3.96% (active), the growth [11] was -42% (active) and the growth [12] was 19.5%. For the same molecule, the growth [13] was 25.6%, the growth [14] was 66.4% and the growth [15] was 70.5%. It also gave a growth [16] of 113%, a growth [17] of 82.2% and a growth [18] of 94%. The growth [19] was 84.2% and the growth [20] was 80%.

`COc1ccc(C(=O)c2nc3ccccc3n2CC(=O)c2ccc(F)cc2)cc1` gave a growth [1] of 72.4%, a growth [2] of 190% and a growth [3] of 92.7%. The growth [4] was 88.3%, the growth [5] was 84.2% and the growth [6] was 105%. It also gave a growth [7] of 115%, a growth [8] of 116% and a growth [9] of 79.6%. For the same molecule, the growth [10] was 74.8%, the growth [11] was 41.8% and the growth [12] was 81.8%. For the same molecule, the growth [13] was 89.5%, the growth [14] was 82.5% and the growth [15] was 73.8%. It also gave a growth [16] of 116%, a growth [17] of 86.6% and a growth [18] of 84.1%. For the same molecule, the growth [19] was 103% and the growth [20] was 58.3%.

In the case of `O=C(Cn1c(C(=O)c2ccccc2)nc2ccccc21)c1ccc(F)cc1`, the growth [1] is reported as 60.7%, the growth [2] is reported as 83.2% and the growth [3] is reported as 77.9%. For the same molecule, the growth [4] was 80.6%, the growth [5] was 67.7% and the growth [6] was 95.8%. It also gave a growth [7] of 42.6%, a growth [8] of 86.5% and a growth [9] of 57.1%. The growth [10] was 21.3%, the growth [11] was 25.4% and the growth [12] was 28.7%. The growth [13] was 79.7%, the growth [14] was 84.2% and the growth [15] was 58.4%. For the same molecule, the growth [16] was 110%, the growth [17] was 41.1% and the growth [18] was 67.2%. It also gave a growth [19] of 56.2% and a growth [20] of 16.1%.

In the case of `c1ccc(Cn2cnc3ccc(-c4nc(-c5ccc6c(c5)ncn6C5CCCCC5)cn5ccnc45)cc32)cc1`, the growth [1] is reported as -36.7% (active), the growth [2] is reported as -12.3% (active) and the growth [3] is reported as -35.4% (active). The growth [4] was -51.4% (active), the growth [5] was 5.2% (active) and the growth [6] was 19.9%. The growth [7] was 43.3%, the growth [8] was -71.8% (active) and the growth [9] was 5.6% (active). The growth [10] was 4.39% (active), the growth [11] was 5.45% (active) and the growth [12] was -41.2% (active). The growth [13] was 2.45% (active), the growth [14] was -29% (active) and the growth [15] was 16.8%. The growth [16] was -22.2% (active), the growth [17] was 5.81% (active) and the growth [18] was -35.7% (active). The growth [19] was 0.386% (active) and the growth [20] was 0.531% (active).

With `O=C1c2cccc3c(-c4ccc5c(c4)ncn5C4CCCCC4)ccc(c23)C(=O)N1CCO` the growth [1] was 89.5%, the growth [2] was 76.4% and the growth [3] was 93.8%. For the same molecule, the growth [4] was 62.1%, the growth [5] was 101% and the growth [6] was 94.7%. The growth [7] was 77.5%, the growth [8] was 103% and the growth [9] was 79%. It also gave a growth [10] of 71.9%, a growth [11] of 84.7% and a growth [12] of 66.3%. It also gave a growth [13] of 83.2%, a growth [14] of 110% and a growth [15] of 86%. For the same molecule, the growth [16] was 109%, the growth [17] was 96.2% and the growth [18] was 88.9%. For the same molecule, the growth [19] was 94.7% and the growth [20] was 89.1%.

Work on `C=C(CBr)[C@@H]1CC[C@]2(COC(C)=O)CC[C@]3(C)[C@H](CC[C@@H]4[C@@]5(C)CCCNC(C)(C)[C@@H]5CC[C@]43C)[C@@H]12` yielded a growth [1] of 59.4%, a growth [2] of 46.9% and a growth [3] of 48%. It also gave a growth [4] of 29.6%, a growth [5] of 41.1% and a growth [6] of 39.5%. For the same molecule, the growth [7] was 37.5%, the growth [8] was 49.4% and the growth [9] was 33.8%. For the same molecule, the growth [10] was 10.9%, the growth [11] was 10% and the growth [12] was 7.96% (active). The growth [13] was 40.4%, the growth [14] was 87.3% and the growth [15] was 50.8%. It also gave a growth [16] of 72.5%, a growth [17] of 60.1% and a growth [18] of 33.7%. It also gave a growth [19] of 73.7% and a growth [20] of 48.9%.

`OC(c1cccc(C(F)(F)F)c1)c1cnccc1NC1CCCCC1` (centres undefined) gave a growth [1] of 92.6%, a growth [2] of 77.6% and a growth [3] of 73.5%. For the same molecule, the growth [4] was 52.2%, the growth [5] was 82.7% and the growth [6] was 87.2%. For the same molecule, the growth [7] was 69.5%, the growth [8] was 77.4% and the growth [9] was 62%. It also gave a growth [10] of 71.6%, a growth [11] of 51.6% and a growth [12] of 29.9%. The growth [13] was 86.9%, the growth [14] was 95.3% and the growth [15] was 74.7%. The growth [16] was 95.9%, the growth [17] was 76.3% and the growth [18] was 81.1%. For the same molecule, the growth [19] was 80.6%.

Work on `C/C=C(\C)C(=O)NC1=CC[C@@]2(C)C(=CCC3C2CC[C@@]2(C)C3CC[C@@H]2C(C)N(C)C)C1=O` (some centres undefined) yielded a growth [1] of 86.5%, a growth [2] of 32% and a growth [3] of 60.6%. For the same molecule, the growth [4] was 1.15% (active), the growth [5] was 58.1% and the growth [6] was 65.6%. It also gave a growth [7] of 63.6%, a growth [8] of 71.2% and a growth [9] of 15.3%. The growth [10] was 47%, the growth [11] was 27.7% and the growth [12] was 3.85% (active). For the same molecule, the growth [13] was 65.9%, the growth [14] was 85.8% and the growth [15] was 1.84% (active). The growth [16] was 114%, the growth [17] was 40.4% and the growth [18] was 29.3%. For the same molecule, the growth [19] was 56.8% and the growth [20] was 55.7%.
